Measurements published in PubChem BioAssay AID489012 (National Center for Advancing Translational Sciences (NCATS), 2010).
Results filed as inconclusive are left out. The source made the active and inactive calls. Calls follow the shape of the dose curve; as a rule, active = well fitted activation curve with a large enough effect; inconclusive = small, poorly fitted or top-dose-only effect; inactive = no such curve, though single readings can be large or run the other way.

What follows are molecules tested against Relaxin receptor 1 (Homo sapiens) (UniProt Q9HBX9) (assay: qHTS Assay for Agonists of the Relaxin Receptor RXFP1: RXFP1 Hit Validation). Conditions: HEK293T-RXFP1 cAMP TR-FRET, 30 min; series mostly up to 115 µM; activation: at the top concentration.
Sequence of Relaxin receptor 1 (Homo sapiens) (Q9HBX9 whole entry, looked up): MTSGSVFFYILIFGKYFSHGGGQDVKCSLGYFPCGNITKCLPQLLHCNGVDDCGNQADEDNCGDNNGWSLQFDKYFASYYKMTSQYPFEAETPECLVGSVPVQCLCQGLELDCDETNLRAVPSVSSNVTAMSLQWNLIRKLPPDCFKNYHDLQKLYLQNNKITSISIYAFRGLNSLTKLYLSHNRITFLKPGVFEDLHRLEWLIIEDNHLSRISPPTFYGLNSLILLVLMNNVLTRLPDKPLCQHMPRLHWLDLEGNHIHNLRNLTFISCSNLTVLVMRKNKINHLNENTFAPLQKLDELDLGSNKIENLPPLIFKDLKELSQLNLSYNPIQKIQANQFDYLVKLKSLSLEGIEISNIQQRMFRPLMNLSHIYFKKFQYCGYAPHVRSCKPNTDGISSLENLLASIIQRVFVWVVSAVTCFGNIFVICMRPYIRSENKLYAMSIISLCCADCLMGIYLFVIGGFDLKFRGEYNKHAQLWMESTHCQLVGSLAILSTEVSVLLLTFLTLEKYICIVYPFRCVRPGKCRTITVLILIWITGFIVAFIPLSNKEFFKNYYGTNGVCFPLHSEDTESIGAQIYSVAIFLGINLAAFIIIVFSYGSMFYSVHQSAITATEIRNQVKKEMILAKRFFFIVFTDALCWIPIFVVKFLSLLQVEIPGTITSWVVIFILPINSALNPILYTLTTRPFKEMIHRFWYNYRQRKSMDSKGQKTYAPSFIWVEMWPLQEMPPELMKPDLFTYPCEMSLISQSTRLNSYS
Also: nearly all actives have a fitted effect of over 65% in size.
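For activation in this document: cAMP rise lowers the TR-FRET signal in lysed cells with PDE4 inhibitor present; 0% = buffer-only basal and 100% = 29 nM porcine relaxin.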
Potency is read from the fitted curve at half-maximal effect.

activation, inactive:
Cc1cccc(C(=O)Nc2ccccc2C(=O)NCc2ccco2)c1 9.91% [at 125 µM], O=C(Nc1ccccc1C(=O)N1CCCCC1)c1ccco1 3.58% [at 125 µM], O=C(Nc1ccccc1C(=O)NCCc1ccc(O)cc1)c1ccco1 -4.47% [at 125 µM], Cc1ccccc1NC(=O)c1ccccc1NC(=O)c1ccco1 -6.33% [at 125 µM], O=C(Nc1ccccc1C(=O)O)c1ccc(NC(=O)C2CC2)cc1 -5.11% [at 45 µM], CCc1nn(CC(=O)NCCCN2CCOCC2)c(=O)c2cc3sccc3n12 27.9%, CCCc1nc(SCC(=O)NCC2CCCO2)c2c(=O)n(C)c(=O)n(C)c2n1 (stereo unspecified) 26.1% [at 45 µM], Cc1cccc(-c2nnc(SCC(=O)NC3CC3)n2C)c1 -32%, Cc1ccc(CN(C)C(=O)c2ccc3c(c2)NC(=O)CS3)o1 -29.9%, CCN(c1ccccc1)S(=O)(=O)c1ccc(OC)c(NC(=O)C2CC(=O)N(Cc3ccccc3)C2)c1 (stereo unspecified) -5.54%, Cc1cc(C)c(C(=O)CSc2n[nH]c(=O)n2C2CC2)cc1C -3.14%, CN(C)CCCn1c(SCC(=O)Nc2nc(-c3cccc(Br)c3)cs2)nc2ccccc2c1=O -5.83%, CC(=O)C1C(c2ccccc2)c2c(noc2C)CC1(C)O (stereo unspecified) -2.95%, CCNc1nc(NCC)nc(N(C)/N=C/c2ccco2)n1 7.3%, COc1cccc(CNC(=O)c2ccc(CS(=O)Cc3ccc(C)cc3)o2)c1 (stereo unspecified) 3.96% [at 45 µM], Cn1c(=O)c2c(nc(SCC(=O)N3CCOCC3)n2C)n(C)c1=O 27.2%, CC(C)c1ccccc1NC(=O)c1ccccc1NC(=O)C1CCCCC1 5.99% [at 125 µM], O=C(O)CNC(=O)c1ccccc1NC(=O)c1ccco1 2.24% [at 125 µM], C=CCOc1c(Cl)cc(CNc2ccc(N(C)C)cc2)cc1OC 6.41%, COc1ccc(/C=C2/SC(=O)N(CC(=O)Nc3cc(C)on3)C2=O)cc1OC -68%, COc1ccc(/C=C2/SC(=O)N(CCC(=O)Nc3ccc(C)cc3)C2=O)cc1OC -69.1%

Potency, active:
COc1ccccc1CNS(=O)(=O)c1cc(CN2C(=O)c3cccnc3C2=O)ccc1OC 30.9 µM, O=c1oc2cc(O)c(Cl)cc2c2ccccc12 6.9 µM, Cc1cc(Br)c2nc3c(c(C(=O)O)c2c1)CCCCC3 1.94 µM, Cc1ccccc1OCC(=O)Nc1sc(C(=O)Nc2cccc(C)c2C)c(C)c1C#N 6.15 µM, Brc1ccc2ncnc(NCc3cccnc3)c2c1 38.9 µM, CCOC(=O)c1sc(NC(=O)CCc2ccc(OC)cc2)nc1C 15.4 µM, C=CCSc1nc2c(c(=O)[nH]1)C(C(C)C)C(C#N)=C(N)O2 (stereo unspecified) 27.5 µM, O=C(Oc1ccccc1)Oc1ccc2c(c1)oc(=O)c1ccccc12 21.8 µM, CC(=O)c1sc(NC(=O)C(C)C)nc1C 15.4 µM, O=[N+]([O-])c1cc2c(c(CSc3nnc4ccccn34)c1)OCOC2 30.9 µM, Cc1cc(C)nc(NS(=O)(=O)c2ccc(NC(=O)c3nn(-c4ccccc4)ccc3=O)cc2)n1 24.5 µM, Cc1cc(NC(=O)c2ccccc2F)nc2c1c(=O)oc1ccccc12 17.3 µM, NCCNC(=O)Cc1ccc(NC(=O)Cc2ccc(Nc3ncnc4c3ncn4[C@@H]3O[C@H](CO)[C@@H](O)[C@H]3O)cc2)cc1 1.23 µM, C=C[C@@]1(C)CC(=O)[C@]2(O)[C@@]3(C)[C@@H](O)CCC(C)(C)[C@@H]3[C@H](O)[C@H](OC(C)=O)[C@@]2(C)O1 0.0388 µM, O=C(OCc1nc2ccsc2c(=O)[nH]1)c1cccc(S(=O)(=O)N2CCOCC2)c1 34.6 µM
